PubChem BioAssay (NCI)
Compounds without any hit were thinned out: in the full panel of roughly 83,000, 20% have a hit.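 Cell lines were cultured in 96-well plates, exposed to a single compound concentration, and assessed for percent growth 48 hours later.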 Values without a mark were called inactive. The source made the active and inactive calls. Rule for the calls: active = growth percent below 10; inactive = the rest.

What was measured:
Test in all cases: NCI-60 one-dose screen, 48 h (100 = growth as untreated, 0 = no growth, -100 = all killed)
Conditions in all cases: 10 µM unless noted
SK-MEL-2 melanoma = test system: SK-MEL-2 melanoma
EKVX NSCLC = test system: EKVX NSCLC
SN12C renal = test system: SN12C renal
UO-31 renal = test system: UO-31 renal
TK-10 renal = test system: TK-10 renal
ACHN renal = test system: ACHN renal
CAKI-1 renal = test system: CAKI-1 renal
A498 renal = test system: A498 renal
CCRF-CEM leukemia = test system: CCRF-CEM leukemia
MOLT-4 leukemia = test system: MOLT-4 leukemia
RPMI-8226 leukemia = test system: RPMI-8226 leukemia
OVCAR-8 ovarian = test system: OVCAR-8 ovarian
OVCAR-5 ovarian = test system: OVCAR-5 ovarian
OVCAR-4 ovarian = test system: OVCAR-4 ovarian
SK-OV-3 ovarian = test system: SK-OV-3 ovarian
IGROV1 ovarian = test system: IGROV1 ovarian
OVCAR-3 ovarian = test system: OVCAR-3 ovarian
HS 578T breast = test system: HS 578T breast
NCI/ADR-RES ovarian = test system: NCI/ADR-RES ovarian

Structure (SMILES)	growth (SK-MEL-2 melanoma)	growth (EKVX NSCLC) [%]	growth (SN12C renal) [%]	growth (UO-31 renal)	growth (TK-10 renal) [%]	growth (ACHN renal)	growth (CAKI-1 renal)	growth (A498 renal)	growth (CCRF-CEM leukemia) [%]	growth (MOLT-4 leukemia)	growth (RPMI-8226 leukemia)	growth (OVCAR-8 ovarian) [%]	growth (OVCAR-5 ovarian)	growth (OVCAR-4 ovarian)	growth (SK-OV-3 ovarian) [%]	growth (IGROV1 ovarian)	growth (OVCAR-3 ovarian)	growth (HS 578T breast)	growth (NCI/ADR-RES ovarian)
CN(C)c1ccc2nc3ccc(=[N+](C)C)c([N+](=O)[O-])c-3sc2c1	47.2%	25	39.6	51.7%	71.3	27.9%	43.1%	68.5%	12.7	15.5%	21.5%	12.7	-7.81% (active)	0.851% (active)	59.2	20%	-12.5% (active)	37%	7.62% (active)
OC(COc1ccccc1Cl)CN1CCN(c2cccc(Cl)c2)CC1 (stereo not drawn)	106%	119	104	83.1%	107	101%	99.1%	108%	113	107%	115%	91.9	97.8%	110%	109	122%	113%	112%	113%
Cc1ccc2nc(NC(=O)CSc3nc(Cl)c(C#N)c(-c4ccccc4)n3)sc2c1	102%	102	98.2	80.7%	107	102%	94.8%	102%	105	104%	96.9%	98.3	104%	105%	95.7	93.3%	107%	95.9%	102%
C=C1CC[C@@]2(C#N)[C@H]3[C@H](CC[C@@H]2C)[C@@H](C)C[C@@H](CC(C)(C)C#N)[C@H]13	61.3%	32.9	60.7	14%	50.6	28%	19%	51.1%	22	29.3%	40.3%	49.1	48.5%	37.7%	46.1	42.9%	51%	30.2%	35.4%
CCCCN(C)N=Nc1ccc(C(N)=O)cc1	107%	96.2	96.7	57.1%	111	107%	59%	89.7%	110	87.7%	114%	107	99.2%	107%	121	89.1%	103%	101%	106%
O=C(O)C(c1ccccc1)N1C(=O)CSC1=S (stereo not drawn)	102%	98	97	94.3%	95.7	102%	89.3%	83.9%	105	99.9%	114%	101	101%	–	101	107%	106%	100%	106%
Nc1cc2c(cc1Br)-c1cc(Cl)ccc1C2=O	100%	86.5	102	67.1%	115	100%	78.5%	102%	98.2	88.2%	88.7%	99.3	91.8%	99.9%	98.7	74.2%	96.5%	98.6%	106%
CC(=O)N1CCN(c2ccc(OCC3CO[C@](Cn4ccnc4)(c4ccc(Cl)cc4Cl)O3)cc2)CC1 (stereo partly drawn)	86.8%	87.9	84.2	53.7%	101	92.5%	79.6%	86.4%	75.2	77.4%	43.8%	83.9	91.3%	67.6%	95.5	80.2%	99%	102%	84.4%
CCCCCCCCCCCCCCCCCCOc1ccc(CC(=O)OCC[N+](C)(C)C)cc1	115%	101	94.1	101%	93.8	99.9%	90.4%	119%	102	2.06% (active)	91.7%	107	96.8%	97.3%	107	91%	115%	99.6%	99.3%
COc1c(B(O)O)cc(F)cc1-c1nc2ccc3[nH]ncc3c2c2c1CCCC2	18.7%	10.2	11.6	5.35% (active)	21.5	9.67% (active)	-5.6% (active)	-67.9% (active)	10.9	9.89% (active)	-9.77% (active)	16.1	15.4%	–	19.3	10.6%	11.9%	-2.19% (active)	16.1%
Cc1cc(O)c(C2=NN(c3ccc(S(N)(=O)=O)cc3)C(/C=C/c3ccccc3)C2)cc1Cl (stereo not drawn)	34.1%	68.8	66.4	78.2%	68.3	33.1%	48.7%	39.9%	66.2	73.3%	48.7%	38.6	51%	34.6%	17	16%	29.7%	39.2%	29.7%
CCOC(=O)Nc1ccc(C(=O)/C=C/c2ccccc2)cc1	105%	105	87	51.9%	103	102%	105%	92.1%	91.6	78.8%	18.9%	92.3	102%	103%	110	-22.8% (active)	86.8%	93.6%	89%
O=C(/C=C/c1sc(Cl)nc1Cl)c1ccc(F)cc1	95.5%	88.8	45.1	85.4%	103	22.4%	88.2%	91.9%	37.5	48.5%	0.843% (active)	83.7	104%	102%	99.4	94.8%	9.39% (active)	86.8%	98.5%
COc1ccc(OC)c(/C=C/C(=O)N/N=C/c2ccccc2)c1	-1.33% (active)	64	52.1	56.6%	56.7	62.8%	47.5%	38.7%	55.2	36.5%	54.4%	54.8	85%	78.2%	60	38.5%	6.02% (active)	66.5%	8.51% (active)
COc1cccc(-c2nn(-c3ccccc3)cc2-c2ccnc(N3CCOCC3)c2)c1	96.7%	82.2	98	66.2%	92	84.3%	81.4%	71.7%	97.8	59.2%	67.9%	96.6	94.7%	84.2%	87.9	79.5%	95.5%	115%	77.5%
